In PubChem BioAssay:
Results filed as inconclusive are left out. Activity calls are given as the source filed them. Unless noted, cut-off not given; nearly all actives show AC50 up to about 30 µM.

Key:
[1] = viability loss in pontine glioma line – cell-based, SU-DIPG-XIII, MIPE4.0, CellTiter-Glo, qHTS, dose response (AID 1347061; cut-off not given, nearly all actives have AC50 up to about 37 µM;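 further: cells exposed to compound for 48 hours before readout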); settings: CellTiter-Glo ATP luminescence
[2] = viability loss in pontine glioma line – cell-based, JHH-DIPG-1, MIPE4.0, CellTiter-Glo, qHTS, dose response (AID 1347062; cut-off not given, nearly all actives have AC50 up to about 27 µM); settings: JHH-DIPG-1 viability, CellTiter-Glo ATP luminescence
[3] = viability loss in pontine glioma line – cell-based, SU-DIPG-IV, MIPE4.0, CellTiter-Glo, qHTS, dose response (AID 1347063); settings: CellTiter-Glo ATP luminescence;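 further: compound exposure lasted 48 hours before the viability readout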
[4] = growth inhibition of DIPG cells – cell-based, MIPE4.0 library, CellTiter-Glo luminescence, qHTS (AID 1347066); settings: SU-DIPG-VI viability, CellTiter-Glo ATP luminescence;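 further: cells exposed to compound for 48 hours before readout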
[5] = growth inhibition of DIPG cells – cell-based, MIPE5.0 library, qHTS (AID 1347068; cut-off not given, nearly all actives have IC50 up to about 30 µM); settings: SU-DIPG-XXV viability
[6] = viability loss in pontine glioma line – cell-based, SU-DIPG-XXV, MIPE5.0, CellTiter-Glo, qHTS, dose response (AID 1347065; cut-off not given, nearly all actives have AC50 up to about 26 µM;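 further: cells exposed to compound for 48 hours before ATP readout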); settings: CellTiter-Glo ATP luminescence
[7] = JHH-DIPG-1 glioma cell viability, MIPE5.0 library, CellTiter-Glo luminescence, qHTS (AID 1347067; cut-off not given, nearly all actives have AC50 up to about 26 µM;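 further: cells exposed to compound for 48 hours before readout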); settings: JHH-DIPG-1 glioma viability, CellTiter-Glo ATP luminescence

| Structure (SMILES) | outcome [1] | outcome [2] | outcome [3] | outcome [4] | outcome [5] | AC50 [3] | AC50 [6] | AC50 [7] |
| --- | --- | --- | --- | --- | --- | --- | --- | --- |
| CCN1C[C@H](C)n2c(c(O)c3c(=O)n(Cc4ccc(F)c(Cl)c4)nc(C(=O)NC)c32)C1=O | inactive | inactive | inactive | inactive | – | – | – | – |
| Cc1nnc(C(C)C)n1C1C[C@H]2CC[C@@H](C1)N2CC[C@H](NC(=O)C1CCC(F)(F)CC1)c1ccccc1 (stereo not given in full) | inactive | inactive | inactive | inactive | – | – | – | – |
| C=C1C[C@@]2(O)O[C@@]3(C[C@H]2C(C)C)[C@@H](C)CC[C@@H]13 | inactive | inactive | inactive | inactive | inactive | – | – | – |
| CCCCCNC(=O)N1CCC(CN(Cc2ccc(Cl)cc2)Cc2ccc([N+](=O)[O-])s2)C1 (stereo not given) | inactive | inactive | – | – | – | 23.5 µM (active) | 29.5 µM (active) | 23.5 µM (active) |
| OC[C@H]1O[C@@H](OCCc2ccc(O)cc2)[C@H](O)[C@@H](O)[C@@H]1O | inactive | inactive | inactive | inactive | – | – | – | – |
| CN(C)c1nc(Cc2ccc(NC(=O)c3ccc(C(F)(F)F)cc3)cc2)nc(N(C)C)c1CC(=O)O | inactive | inactive | inactive | inactive | – | – | – | – |
| CCC(CC)[C@H](NC(C)=O)[C@@H]1[C@H](O)[C@@H](C(=O)O)C[C@H]1N=C(N)N | inactive | inactive | inactive | inactive | – | – | – | – |
